Most compounds without a hit are left out; they make up all but 19% or so of the library.
ELG1 DNA repair: qHTS screen for small molecules that inhibit ELG1-dependent DNA repair in human embryonic kidney (HEK293T) cells expressing luciferase-tagged ELG1. HEK293T ELG1-luciferase reporter, luminescence, 16 h; DNA damage induced by 5-fluorouridine. actives 2.3% (n = 330,000). AID 504467, 2011. Potency, µM (titrated, usually from 46.1 µM), for the others: at the highest dose activity change, negative = inhibition, usual class: inhibitors; note: potency is the fitted concentration of half-maximal effect; nearly all actives have a fitted effect of over 55% in size
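DMSO vehicle served as the neutral condition. Each well held 2,000 cells given 5-fluorouridine plus compound; after 16 hr at 37 °C/5% CO2, ONE-Glo was added and luciferase measured 30 min later.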
HT1080NT lethal: qHTS for induction of synthetic lethality in tumor cells producing 2HG: qHTS for the HT-1080-NT fibrosarcoma cell line; HT-1080-NT fibrosarcoma viability, CellTiter-Glo ATP luminescence, 48 h; Potency, µM (series often up to 46.1 µM), for inactives: at the highest dose activity, negative = less viability, hits mostly cytotoxic; actives 1.6% (n = 360,000);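 note: NT is the 2HG producing partner of a matched IDH1 knockdown line; potency is the fitted concentration of half-maximal effect; 0% = DMSO-treated cells and -100% = media-only wells without cells; nearly all actives have a fitted effect of over 55% in size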
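HT-1080-NT fibrosarcoma cells (2HG-overproducing), 750 cells/well in RPMI with 5% FBS, dosed after 2 h and incubated 48 h at 37C. CellTiter-Glo luminescence normalized to DMSO and no-cell wells; concentration-response curves fitted and classed.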
DT40 TDP1 CPT: qHTS for Inhibitors of human tyrosyl-DNA phosphodiesterase 1 (TDP1): qHTS in cells in presence of CPT; chicken DT40 Tdp1-/-;hTDP1 cells + 20 nM CPT, ATP luminescence, 48 h; Potency, µM (doses to about 46.2 µM), inactives show at the highest dose activity change, negative = growth inhibition, most hits filed as inhibitors; actives 12% (n = 420,000); AID 686979, 2013; note: potency is the fitted concentration of half-maximal effect; nearly all actives have a fitted effect of over 55% in size
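Chicken DT40 Tdp1-/- cells complemented with human TDP1, 400 cells/well, exposed to compounds plus 20 nM camptothecin for at least 48 h at 37 C; viability read as ATP content by CellTiter-Glo luminescence.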
DT40 TDP1 no CPT: qHTS for Inhibitors of human tyrosyl-DNA phosphodiesterase 1 (TDP1): qHTS in cells in absence of CPT; DT40 Tdp1-/- hTDP1 cells, no CPT, ATP luminescence, 48 h; actives 15% (n = 420,000); Potency, µM (highest dose often 46.2 µM), inactives show top-dose activity change, negative = growth inhibition, hits mostly inhibitors; note: potency is the fitted concentration of half-maximal effect; nearly all actives have a fitted effect of over 55% in size
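Luminescent ATP content (CellTiter-Glo) served as the growth readout. Knockout chicken DT40 cells expressing human TDP1 were exposed to compounds without camptothecin for a minimum 48 hr at 37 °C.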
HT1080 IDH1KD tx: qHTS for induction of synthetic lethality in tumor cells producing 2HG: qHTS for the HT-1080-IDH1KD cell line; actives 2% (n = 360,000); HT-1080 IDH1 knockdown viability, ATP luminescence, 48 h; AID 686971, 2013; Potency, µM (highest dose often 46.1 µM), inactives show at the highest dose activity, negative = toxicity, usual class: cytotoxic;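 note: potency is the fitted concentration of half-maximal effect; 0% = DMSO wells and -100% = cell-free medium wells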
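Viability of IDH1-knockdown HT-1080 fibrosarcoma cells was assessed by CellTiter-Glo after 48 h at 37 °C with titrated compound; concentration-effect curves were classified by fit quality and response size.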
IL-1B inflam inh: qHTS for Inhibitors of Inflammasome Signaling: IL-1-beta AlphaLISA Primary Screen; THP-1 LPS/ATP IL-1B secretion, AlphaLISA, 16 h; active compounds read low; actives 4.7% (n = 360,000); activity change, % at 57.5 µM; AID 743279, 2014; in the data active = activity change below about -50%; inconclusive = mostly about -30% to -49%
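THP-1 cells pretreated 1 hr with compounds (up to 57.5 uM final), then stimulated with LPS (250 ng/mL final) plus ATP (1.25 mM final); secreted IL-1B measured by AlphaLISA after 16 hr, decreased signal indicating inhibition.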
* marks the source's active call; other numbers are inactive results; ! = repeats disagree. Unless noted, calls come from the whole dose curve; as a rule, active = well fitted curve in the direction sought with a large enough effect; inconclusive = small, poorly fitted or top-dose-only effect, or another doubt; inactive = no such curve, though single readings can be large; an effect the other way counts as inactive or inconclusive. Unless noted, % is set by controls: 0 for no effect and ±100 for the full control effect.

Screening O=C(Nc1ccccc1)c1ccc(-c2ccc([N+](=O)[O-])cc2)o1 returned ELG1 DNA repair inconclusive, HT1080NT lethal -7%, DT40 TDP1 CPT -24%, DT40 TDP1 no CPT inconclusive, HT1080 IDH1KD tx 1% and IL-1B inflam inh -64*.
CN(Cc1ccccc1)C(=O)c1[nH]cnc1C(=O)Nc1nccs1 was read as ELG1 DNA repair 11%, HT1080NT lethal 12%, DT40 TDP1 CPT inconclusive, DT40 TDP1 no CPT -7%, HT1080 IDH1KD tx 7% and IL-1B inflam inh -19.
`N[C@](CC1c2ccccc2Oc2ccccc21)(C(=O)O)[C@@H]1C[C@@H]1C(=O)O` gave DT40 TDP1 CPT -5% and DT40 TDP1 no CPT -4%.
For CCN(Cc1ccccc1)S(=O)(=O)c1ccc(C(=O)N(CCCN(C)C)c2nc3cc(OC)ccc3s2)cc1 the results were ELG1 DNA repair inconclusive, HT1080NT lethal inconclusive, DT40 TDP1 CPT inconclusive, DT40 TDP1 no CPT 23µM*, HT1080 IDH1KD tx inconclusive and IL-1B inflam inh -100*.
Cc1ccc2[nH]c(=O)c(CN(CC3CCCO3)C(=S)NCc3ccco3)cc2c1 (stereo not given) was read as ELG1 DNA repair -12%, HT1080NT lethal 0%, DT40 TDP1 CPT inconclusive, DT40 TDP1 no CPT 21µM*, HT1080 IDH1KD tx -3% and IL-1B inflam inh inconclusive.
For CCOC(=O)C1=CN(Cc2ccc(OC)cc2)C=C(C(=O)OCC)C1c1cccs1 the results were ELG1 DNA repair inconclusive, HT1080NT lethal -4%, DT40 TDP1 CPT inconclusive, DT40 TDP1 no CPT inconclusive, HT1080 IDH1KD tx 1% and IL-1B inflam inh -64*.
`COc1cc(OC)c2cc(C(=O)N/N=C/c3cccc(OC)c3O)[nH]c2c1` gave ELG1 DNA repair inconclusive, HT1080NT lethal inconclusive, DT40 TDP1 CPT 15µM*, DT40 TDP1 no CPT 6.5µM*, HT1080 IDH1KD tx 9.2µM* and IL-1B inflam inh 114.
Screening CCCOc1ccc2cc(C(=O)NCc3ccccc3)c(=O)oc2c1 returned ELG1 DNA repair 12%, HT1080NT lethal -14%, DT40 TDP1 CPT -27%, DT40 TDP1 no CPT -27%, HT1080 IDH1KD tx 4% and IL-1B inflam inh -13.
For CCc1ccc(S(=O)(=O)c2nnn3c2nc(Nc2ccc(NC(C)=O)cc2)c2sccc23)cc1 the results were DT40 TDP1 CPT 23µM* and DT40 TDP1 no CPT inconclusive.
For Cc1ccc(-c2nc3ncccc3o2)cc1NC(=O)c1ccc(-c2ccc(Cl)cc2)o1 the results were DT40 TDP1 CPT 4% and DT40 TDP1 no CPT 3%.
CCn1c(SCc2cccnc2)nnc1-c1c[nH]c2ccccc12 was read as ELG1 DNA repair -21%, HT1080NT lethal 5%, DT40 TDP1 CPT 15µM*, DT40 TDP1 no CPT inconclusive, HT1080 IDH1KD tx 0% and IL-1B inflam inh 20.
O=C(CN1C(=O)NC2(CCc3ccccc32)C1=O)c1ccccc1 (stereo not given) was read as ELG1 DNA repair -11%, HT1080NT lethal 0%, DT40 TDP1 CPT 1%, DT40 TDP1 no CPT 7%, HT1080 IDH1KD tx 14% and IL-1B inflam inh 15.
O=C(CSc1ccc2c(c1)OCCO2)Nc1cccnc1 was read as ELG1 DNA repair inconclusive, HT1080NT lethal 3%, DT40 TDP1 CPT inconclusive, DT40 TDP1 no CPT inconclusive, HT1080 IDH1KD tx -12% and IL-1B inflam inh 20.
`N#CCC(=O)Nc1ccc(C(=O)OCC(=O)c2ccc3c(c2)OCO3)cc1` gave ELG1 DNA repair inconclusive, HT1080NT lethal -7%, DT40 TDP1 CPT 4%, DT40 TDP1 no CPT -17%, HT1080 IDH1KD tx inconclusive and IL-1B inflam inh inconclusive.
Fc1ccc(NCc2nnc3n2CCCCC3)cc1Cl was read as DT40 TDP1 CPT -4% and DT40 TDP1 no CPT 0%.
For COc1ccc(-c2nc3cnc(N4CCOCC4)nc3n(-c3ccccc3)c2=O)cc1 the results were DT40 TDP1 CPT -2% and DT40 TDP1 no CPT 4%.
`Cc1ccc(-c2nn(-c3ccccc3)cc2C(=O)N2CCN(c3ccccn3)CC2)cc1` gave ELG1 DNA repair inconclusive, HT1080NT lethal inconclusive, DT40 TDP1 CPT inconclusive, DT40 TDP1 no CPT 29µM*, HT1080 IDH1KD tx inconclusive and IL-1B inflam inh inconclusive.
`Cc1ccc(S(=O)(=O)/N=C(/Nc2ccc3[nH]c(=O)[nH]c3c2)c2ccc(F)cc2)cc1` gave ELG1 DNA repair 0%, HT1080NT lethal -1%, DT40 TDP1 CPT -4%, DT40 TDP1 no CPT 0%, HT1080 IDH1KD tx -14% and IL-1B inflam inh -11.
For O=C(CSCC(=O)OCn1nnc2ccccc2c1=O)Nc1ccc(Cl)cc1 the results were ELG1 DNA repair 13%, HT1080NT lethal 3%, DT40 TDP1 CPT 21µM*, DT40 TDP1 no CPT inconclusive, HT1080 IDH1KD tx -2% and IL-1B inflam inh 13.
For COc1cc2c(cc1OC)C(c1cccc([N+](=O)[O-])c1)N(C(=O)c1ccccc1C(=O)O)CC2 (stereo not given) the results were ELG1 DNA repair 16%, HT1080NT lethal 15%, DT40 TDP1 CPT 1%, DT40 TDP1 no CPT -4%, HT1080 IDH1KD tx 19% and IL-1B inflam inh -58*.
For CCO/N=C1\C(=O)N(c2ccccc2)c2ccccc21 the results were ELG1 DNA repair 1%, HT1080NT lethal -2%, DT40 TDP1 CPT 6%, DT40 TDP1 no CPT -26%, HT1080 IDH1KD tx 0% and IL-1B inflam inh -51*.
For CC1(c2nc3ccccc3[nH]2)CCC2=Nc3ccccc3CN21 (stereo not given) the results were HT1080NT lethal -4%, DT40 TDP1 CPT -26%, DT40 TDP1 no CPT -27%, HT1080 IDH1KD tx -9% and IL-1B inflam inh -24.
`CCOc1ccc(NC(=O)Cn2ccn3nc(-c4ccc(OC)c(OC)c4)cc3c2=O)cc1` gave DT40 TDP1 CPT -19% and DT40 TDP1 no CPT 1%.

High-throughput results deposited in PubChem by National Center for Advancing Translational Sciences (NCATS).
